Experimental data: PubChem BioAssay (Tox21)
Records with an inconclusive call do not appear. More than one record can exist for a structure, and the calls need not agree. The source made the active and inactive calls. Calls follow the shape of the dose curve; as a rule, active = well fitted cell-killing curve with a large enough effect in the repeat runs; inconclusive = weak or mixed curves; inactive = flat fitted curve, though single readings scatter.

Test: qHTS RealTime-Glo MT Cell Viability Assay in HepG2 cells - 24 hour (AID 1224867); also: nearly all actives have a fitted effect of over 50% in size
Settings: RealTime-Glo luminescence; series mostly up to 76.8 µM; activity change, negative = cytotoxicity: at the top concentration
Text: U.S. Tox21 Program National Center for Advancing Translational Sciences [NCATS] NIH Chemical Genomics Center [NCGC] U.S. Environmental Protection Agency [EPA] National Institutes of Environmental Health Sciences [NIEHS] National Toxicology Program [NTP] U.S. Food and Drug Administration [FDA] Tox21 Assay Overview: Measure of cell viability is critical in the cell-base assay. Analysis of cell viability is necessary for the characterization of cell responses to cytotoxic drugs and environmental stress. A RealTime-Glo MT Cell Viability Assay to monitor cell viability in real time of continues cell culture during 40 hours of compound treatment was used to screen Tox21 10K library compounds in HepG2 cells. The RealTime-Glo MT Cell Viability Assay is a nonlytic, homogeneous, bioluminescent method to measure cell viability in real time using a simple, plate-based method. The assay involves adding NanoLuc luciferase and a cell-permeant prosubstrate to cells in culture. Viable cells reduce the proprietary prosubstrate to generate a substrate for NanoLuc luciferase. This substrate diffuses from cells into the surrounding culture medium, where it is rapidly used by the NanoLuc Enzyme to produce a luminescent signal. The signal correlates with the number of viable cells, making the assay well suited for cytotoxicity studies.
Tox21 Assay Protocol Summary: The mixture of HepG2 cell suspension and reagents were dispensed at 600cells/6 ul/well in 1536-well tissue culture treated black solid bottom plates using a Multidrop dispenser. After the assay plates were incubated at a 37 C/5% CO2 incubator for 5 hours, 23 nL of compounds dissolved in DMSO, positive and negative controls was transferred to the assay plate by a pintool work station. The plates were incubated at 37 C for 40 hours. The luminescence intensity were measured at 0h, 8h, 16h, 24h, 32h and 40h time points using ViewLux plate reader during compound treatment.
% is scaled to controls: 0 for no effect and ±100 for the full control effect; potency is read from the fitted curve at half-maximal effect.

| SMILES | activity change, negative = cytotoxicity | Potency |
| --- | --- | --- |
| O=C(Nc1cccc([N+](=O)[O-])c1)c1cc2ccccc2cc1O | -25.6% (inactive) |  |
| CC(=O)SC[C@@H](Cc1ccccc1)C(=O)NCC(=O)OCc1ccccc1 | -3.86% [at 35.3 µM] (inactive) |  |
| NNC(=O)c1cccc(C(=O)NN)c1 | 2.83% (inactive) |  |
| [O-][n+]1ccccc1SSc1cccc[n+]1[O-] |  | 0.208 µM (active) |
| O=S1(=O)CC(Cl)(Cl)C(Cl)(Cl)C1 |  | 6.92 µM (active) |
| O=C(Nc1cccc(Cl)c1)OCC#CCCl |  | 49 µM (active) |
| Cc1[nH]cnc1C[C@H]1CCc2c(C)c3ccccc3n2C1=O |  | 38 µM (active) |
| CCC(C)(C)C1CCCCC1OC(C)=O (stereo not given) | 0.266% (inactive) |  |
| ON=C1CCCC1 | -11.4% (inactive) |  |
| On1ccccc1=S |  | 0.544 µM (active) |
| CC(C)(C)C(=O)OCOC(=O)C1N2C(=O)CC2S(=O)(=O)C1(C)C (stereo not given) | 3.19% [at 35.3 µM] (inactive) |  |
| CCCCCCCC[P+](CCCCCCCC)(CCCCCCCC)CCCCCCCC |  | 13.7 µM (active) |
| CC(C)c1ccc2c(c1)CC[C@H]1[C@](C)(CN)CCC[C@]21C |  | 13.8 µM (active) |
| Cc1cc(C2CCCCC2)n(O)c(=O)c1 | -22.6% [at 35.3 µM] (inactive) |  |
| CCCCCCCC/C=C/CCCCCCCC1=NCCN1CCO |  | 17.4 µM (active) |
| O=C(c1ccc(O)cc1O)c1ccc(O)cc1O |  | inactive |
| Clc1ccccc1C(c1ccccc1)(c1ccccc1)n1ccnc1 |  | 21.9 µM (active) and inactive |
| CSc1ccc(C(=O)c2[nH]c(=O)[nH]c2C)cc1 | 6.68% [at 35.3 µM] (inactive) |  |
| C=C(C)C(=O)OCC[N+](C)(C)C | -0.0732% (inactive) |  |
| CCN(C(=O)N(CC)c1ccccc1)c1ccccc1 | -3.82% (inactive) |  |

| SMILES | activity change, negative = cytotoxicity | Potency |
| --- | --- | --- |
| O=C(Oc1ccccc1)c1ccccc1C(=O)Oc1ccccc1 | -22.3% (inactive) |  |
| CC[C@H]1O[C@]2(CC[C@@H]1C)C[C@@H]1C[C@@H](C/C=C(\C)C[C@@H](C)/C=C/C=C3\CO[C@@H]4[C@H](O)C(C)=C[C@@H](C(=O)O1)[C@]34O)O2 |  | 43.3 µM (active) |
| Cc1cccc(N(C)C(=S)Oc2ccc3c(c2)C2CCC3C2)c1 (stereo not given) | -11.1% [at 35.3 µM] (inactive) |  |
| O=C(O)c1c(Cl)cccc1Cl | -0.0492% (inactive) |  |
| [Cl][Bi]([Cl])([c]1ccccc1)([c]1ccccc1)[c]1ccccc1 |  | 6.88 µM (active) |
| [Cl][Au]([Cl])[Cl] |  | 9.77 µM (active) |
| O=[N+]([O-])c1cc([N+](=O)[O-])c2ccc(S(=O)(=O)O)cc2c1O | -18% (inactive) |  |
| O=C(c1ccc(F)cc1)C1CCN(CCn2c(=O)[nH]c3ccccc3c2=O)CC1 | -12.4% [at 35.3 µM] (inactive) |  |
| CCCN(CCC)c1c([N+](=O)[O-])cc(C(F)(F)F)c(N)c1[N+](=O)[O-] |  | 54.8 µM (active) |
| CCCCCCCCCCCCCCCC(=O)OC[C@H](O)[C@H]1OC(=O)C(O)=C1O | -0.887% (inactive) |  |
| O=C(OCC1CO1)C1CCCCC1C(=O)OCC1CO1 (stereo not given) | 0.421% (inactive) |  |
| Cc1onc(-c2c(Cl)cccc2Cl)c1C(=O)N[C@@H]1C(=O)N2[C@@H]1SC(C)(C)[C@@H]2C(=O)O | -0.102% [at 35.3 µM] (inactive) |  |
| N=C1C=CC(=C(c2ccc(N)cc2)c2ccc(N)cc2)C=C1 |  | 24.5 µM (active) |
| CC(=O)OCC(C)OC(C)=O (stereo not given) | 0.374% (inactive) |  |
| CCCCc1oc2ccc(NS(C)(=O)=O)cc2c1C(=O)c1ccc(OCCCN(CCCC)CCCC)cc1 |  | 9.52 µM (active) |
| Cc1cccc(S(=O)(=O)O)c1C | 0.207% (inactive) |  |
| Cc1[nH]nc2c1N=C(c1ccccc1Cl)c1cc([N+](=O)[O-])ccc1N2 | -17.6% (inactive) |  |
| CNC(=O)c1ccccc1 | 2.55% (inactive) |  |
| Cc1cc(O)c(C(C)(C)C)cc1Sc1cc(C(C)(C)C)c(O)cc1C |  | 43.6 µM (active) |
| N#CC1(c2ccc(F)cc2)CCC(=O)CC1 | 0.772% [at 35.3 µM] (inactive) |  |
